In PubChem BioAssay (Tox21):
Values joined by “and” are separate entries in the source; they are usually repeats but may differ in a detail not shown here. Identical values can stand only once. Records with an inconclusive call do not appear. Entries that show only a call come without a potency. Some compounds were tested as several samples or in several runs, with calls that do not always agree. Active and inactive are the calls of the source. Unless noted, the call rests on the fitted dose curve; in most records, active means well fitted curve in the direction sought with a large enough effect in the repeat runs; inconclusive means weak or mixed curves; inactive means no such curve, though single readings can be large; an effect the other way counts as inactive or inconclusive.

What was measured:
[1] = molecular target: Thyrotropin receptor (Homo sapiens) (UniProt P16473); test: qHTS assay to identify small molecule agonists of the thyroid stimulating hormone receptor (TSHR) signaling pathway (AID 1224843; calls by dose curve; further: nearly all actives have a fitted effect of over 45% in size)
Thyrotropin receptor (Homo sapiens), sequence (P16473 whole entry, looked up): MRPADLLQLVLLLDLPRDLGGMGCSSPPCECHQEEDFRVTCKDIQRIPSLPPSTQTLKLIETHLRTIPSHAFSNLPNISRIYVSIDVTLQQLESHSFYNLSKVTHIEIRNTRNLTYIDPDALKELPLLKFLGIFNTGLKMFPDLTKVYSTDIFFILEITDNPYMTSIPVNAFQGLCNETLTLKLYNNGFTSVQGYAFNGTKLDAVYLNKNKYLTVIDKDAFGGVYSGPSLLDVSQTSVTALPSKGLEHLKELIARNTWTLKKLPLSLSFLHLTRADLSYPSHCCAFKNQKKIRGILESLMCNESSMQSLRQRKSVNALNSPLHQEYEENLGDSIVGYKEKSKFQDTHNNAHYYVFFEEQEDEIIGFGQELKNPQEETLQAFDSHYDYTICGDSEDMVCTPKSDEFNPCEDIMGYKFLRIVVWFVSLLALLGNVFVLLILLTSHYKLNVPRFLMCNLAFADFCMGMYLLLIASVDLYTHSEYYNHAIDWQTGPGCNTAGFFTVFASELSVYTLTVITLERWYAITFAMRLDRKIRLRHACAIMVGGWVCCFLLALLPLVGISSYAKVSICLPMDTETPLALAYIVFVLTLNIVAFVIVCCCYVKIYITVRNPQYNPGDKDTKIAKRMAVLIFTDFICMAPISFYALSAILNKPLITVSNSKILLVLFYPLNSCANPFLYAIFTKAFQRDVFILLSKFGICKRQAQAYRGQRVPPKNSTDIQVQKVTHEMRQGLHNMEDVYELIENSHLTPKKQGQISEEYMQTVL
Outline: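 Agonist activity read as cAMP rise via d2/cryptate HTRF competition, 1 h room-temperature detection, in HEK293 cells expressing TSHR. Fifteen-point titrations, each run in triplicate, with a 30 min room-temperature incubation beforehand.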

[2] = qHTS assay to identify small molecule agonists of the hypoxia (HIF-1) signaling pathway - cell viability counter screen (AID 1224844; calls by dose curve; further: nearly all actives have a fitted effect of over 50% in size)
Outline: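 Same wells as the HIF-1 reporter screen; ME-180 cells carrying HRE-bla, 17 hr treatment at 37C; CellTiter-Glo luminescence read after 30 min at room temperature.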

[3] = qHTS assay to identify small molecule agonists of H2AX (AID 1224845; active means well fitted activation curve with a large enough effect in the signal ratio in the repeat runs, not every such curve was filed as active; the % refers to the signal ratio)
Outline: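 Phospho-H2AX Ser139 measured by HTRF (ex 320 nm; em 665 and 620 nm) after 24 hr antibody incubation. Compounds, 15 concentrations, 0.76% DMSO, were applied to CHO-K1 cells for 3hr at 37C before lysis.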

[4] = qHTS assay to identify small molecule agonists of the hypoxia (HIF-1) signaling pathway (AID 1224846; active means well fitted activation curve with a large enough effect in the signal ratio in the repeat runs, not every such curve was filed as active; the % refers to the signal ratio)
Outline: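 In ME-180 cells bearing an HRE-bla construct, 17 h treatment with DMSO-dissolved compounds at 37C was followed by CCF4-AM loading to quantify reporter induction.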

[5] = qHTS assay to identify small molecule agonists of H2AX - cell viability counter screen (AID 1224847; calls by dose curve;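 further: wild-type CHO-K1 cells; top concentration of the series differs between compounds; nearly all actives have a fitted effect of over 30% in size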)
Outline: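 For this counter screen, overnight-attached CHO-K1 cells received test compounds (15 concentrations, 0.76% DMSO final); 3 hr later at 37C, CellTiter-Glo reagent was added and luminescence recorded after 30 min at room temperature.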

[6] = qHTS RealTime-Glo MT Cell Viability Assay in HepG2 cells - 24 hour (AID 1224867); further: nearly all actives have a fitted effect of over 50% in size
Outline: (§1)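 HepG2 cells (600/well) were dispensed with RealTime-Glo reagents, incubated 5 h at 37 °C, then treated with compounds in DMSO for up to 40 h. Nonlytic NanoLuc luminescence reflecting viable cells was read at each stated time point.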

[7] = qHTS RealTime-Glo MT Cell Viability Assay in HEK293 cells - 32 hour (AID 1224868); further: top concentration of the series differs between compounds; nearly all actives have a fitted effect of over 50% in size
Outline: (§2)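 HEK293 cells seeded with NanoLuc/prosubstrate reagent, rested 5 h at 37 C, then dosed and kept at 37 C up to 40 h. Nonlytic real-time luminescence from viable cells read at 0, 8, 16, 24, 32 and 40 h.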

[8] = A CellTox Green Cytotoxicity Assay to monitor cytotoxicity in HEK293 cells - 0 hour (AID 1224869); further: nearly all actives have a fitted effect of over 50% in size; further: potency means the concentration at half of the fitted maximal effect
Outline: (§3)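 Homogeneous no-lysis format: HEK293 cell suspension mixed with CellTox Green reagent, seeded, incubated 5 h at 37 C/5% CO2, then dosed by pintool with compound in DMSO.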

[9] = qHTS RealTime-Glo MT Cell Viability Assay in HepG2 cells - 40 hour (AID 1224870); further: nearly all actives have a fitted effect of over 50% in size
Outline: (§4)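 Real-time viability: cells seeded at 600 per well together with NanoLuc and cell-permeant prosubstrate, compounds added after 5 h incubation. Luminescence tracked at 0, 8, 16, 24, 32 and 40 h of exposure.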

[10] = A CellTox Green Cytotoxicity Assay to monitor cytotoxicity in HEK293 cells - 40 hour (AID 1224871); further: nearly all actives have a fitted effect of over 45% in size; further: potency means the concentration at half of the fitted maximal effect
Outline: as §3

[11] = qHTS RealTime-Glo MT Cell Viability Assay in HEK293 cells - 16 hour (AID 1224872)
Outline: as §2

[12] = qHTS RealTime-Glo MT Cell Viability Assay in HepG2 cells - 8 hour (AID 1224873); further: nearly all actives have a fitted effect of over 55% in size
Outline: as §4

[13] = qHTS RealTime-Glo MT Cell Viability Assay in HEK293 cells - 40 hour (AID 1224874); conditions: RealTime-Glo luminescence; max response: stronger effect = lower value; further: nearly all actives have a fitted effect of over 50% in size
Outline: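 Measured as luminescence from the same continuously cultured HEK293 wells at successive time points (0, 8, 16, 24, 32, 40 h) after compound addition. Reagent present from seeding; dosing at 5 h; incubation 37 C.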

[14] = A CellTox Green Cytotoxicity Assay to monitor cytotoxicity in HEK293 cells - 24 hour (AID 1224875); further: nearly all actives have a fitted effect of over 45% in size
Outline: as §3

[15] = qHTS RealTime-Glo MT Cell Viability Assay in HepG2 cells - 32 hour (AID 1224877); further: nearly all actives have a fitted effect of over 55% in size
Outline: as §1

[16] = A CellTox Green Cytotoxicity Assay to monitor cytotoxicity in HepG2 cells - 24 hour (AID 1224878); further: nearly all actives have a fitted effect of over 45% in size; further: potency means the concentration at half of the fitted maximal effect
Outline: (§5)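 Fluorescent DNA-binding dye, 600 HepG2 cells/well, 5 h preincubation then compound in DMSO; same plates read at 0–40 h, 37 C.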

[17] = A CellTox Green Cytotoxicity Assay to monitor cytotoxicity in HepG2 cells - 40 hour (AID 1224879); further: nearly all actives have a fitted effect of over 40% in size; further: potency means the concentration at half of the fitted maximal effect
Outline: as §5

[18] = qHTS assay to identify small molecule antagonists of the estrogen related receptor (ERR) signaling pathway from Tox21 library (AID 1224848); further: nearly all actives have a fitted effect of over 50% in size
Outline: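 Luciferase luminescence (ONE-Glo, 30 min room temperature) was the read-out. Cells of the NTP-supplied ERR line, 2,000 per well, were given 6 h at 37 C before compound addition in DMSO and 18 h exposure at 37 C.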

[19] = A CellTox Green Cytotoxicity Assay to monitor cytotoxicity in HepG2 cells - 16 hour (AID 1224876); further: nearly all actives have a fitted effect of over 45% in size
Outline: as §5

[20] = qHTS assay to identify small molecule agonists of the estrogen related receptor (ERR) signaling pathway from Tox21 library (AID 1224849; calls by dose curve; further: nearly all actives have a fitted effect of over 15% in size); conditions: ERR reporter cell line, ONE-Glo luciferase, 18 h; at 92.4 µM (top of the series) unless noted
Outline: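 Reporter cells (ERR, NTP source) treated with Tox21 10K compounds 18 h, 37 C. Readout: ONE-Glo luminescence, 30 min RT.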

| SMILES | Potency [1] | Potency [2] | outcome [3] | outcome [4] | Potency [5] | Potency [6] | Potency [7] | Potency [8] | Potency [9] | Potency [10] | Potency [11] | Potency [12] | max response [13] | Potency [14] | Potency [15] | Potency [16] | Potency [17] | Potency [18] | Potency [19] | activity change, positive = activation [20] |
| --- | --- | --- | --- | --- | --- | --- | --- | --- | --- | --- | --- | --- | --- | --- | --- | --- | --- | --- | --- | --- |
| CCCCC/C=C\CCC=O | inactive | inactive | inactive | inactive | inactive | inactive | inactive | inactive | inactive | inactive | inactive | inactive | 1.73% (inactive) | inactive | inactive | inactive | inactive | – | – | – |
| O=c1n(CCO)c(=O)n(CCO)c(=O)n1CCO | inactive | inactive | inactive | inactive | inactive | inactive | inactive | inactive and 43.6 µM (active) | inactive | inactive and 38.9 µM (active) | inactive | inactive | – | – | inactive | inactive and 38.9 µM (active) | inactive and 43.6 µM (active) | – | – | – |
| COC(=O)CC(C)=O | inactive | inactive | inactive | inactive | inactive | inactive | inactive | inactive | inactive | inactive | inactive | inactive | – | inactive | – | inactive | inactive | inactive | inactive | – |
| FC1(F)C(F)(F)C(F)(F)C2(F)C(F)(F)C(F)(F)C(F)(F)C(F)(F)C2(F)C1(F)F (configuration not stated) | inactive | inactive | inactive | inactive | inactive | inactive | – | inactive | inactive | inactive | inactive | inactive | 1.37% (inactive) | inactive | inactive | – | inactive | inactive | inactive | – |
| Nc1c2c(nc3ccccc13)CCCC2O (configuration not stated) | inactive | inactive | inactive | – | inactive | inactive | inactive | inactive | inactive | inactive | inactive | inactive | 24.6% (inactive) | inactive | inactive | – | inactive | inactive | – | 0.138% [at 42.5 µM] (inactive) |
| CC(C)NC(=O)NC(C)C | inactive | inactive | inactive | inactive | – | inactive | – | inactive | inactive | inactive | inactive | inactive | 4.41% (inactive) | – | inactive | – | inactive | inactive | inactive | -2.14% (inactive) |
| Cc1[nH]c(=O)c(C#N)cc1-c1ccc2nccn2c1 | inactive | inactive | inactive | inactive | inactive | inactive | inactive | inactive | inactive | inactive | inactive | inactive | 5.99% (inactive) | – | inactive | inactive | inactive | – | inactive | – |
| CC(=O)OCC(=O)[C@@]1(O)CCC2C3CCC4=CC(=O)CC[C@]4(C)C3[C@@H](O)C[C@@]21C (some centres not stated) | inactive | inactive | inactive | inactive | inactive | inactive | inactive | inactive | inactive | inactive | inactive | inactive | -13.4% (inactive) | – | inactive | inactive | inactive | inactive | inactive | – |
| Cc1ccc(=O)n(-c2ccccc2)c1 | inactive | inactive | inactive | – | inactive | inactive | inactive | inactive | inactive | inactive | inactive | inactive | 1.08% (inactive) | inactive | inactive | inactive | inactive | inactive | inactive | -0.153% [at 42.5 µM] (inactive) |
| O=C1CCCCCCCCCCCN1 | inactive | inactive | inactive | inactive | inactive | inactive | inactive | inactive | inactive | inactive | inactive | inactive | 0.14% (inactive) and 1.61% (inactive) | inactive | inactive | inactive | inactive | – | inactive | – |
| COc1c(N2C[C@@H]3CCCN[C@@H]3C2)c(F)cc2c(=O)c(C(=O)O)cn(C3CC3)c12 | inactive | inactive | inactive | inactive | inactive | inactive | – | – | inactive | inactive | inactive | inactive | – | – | – | inactive | inactive | inactive | inactive | – |
| CCO/C([O-])=N/c1c[n+](N2CCOCC2)no1 | inactive | inactive | inactive | – | inactive | inactive | inactive | inactive | inactive | inactive | inactive | inactive | 5.08% (inactive) | inactive | inactive | inactive | inactive | inactive | inactive | 0.723% [at 42.5 µM] (inactive) |
| CN1CCCC1 | inactive | inactive | inactive | inactive | inactive | inactive | inactive | inactive | inactive | inactive | inactive | inactive | 1.57% (inactive) | – | inactive | inactive | inactive | inactive | inactive | – |
